Hits are enriched below; roughly 11% of the tested compounds scored in any of these assays.
G9a block – qHTS Assay for Inhibitors of Histone Lysine Methyltransferase G9a; Histone-lysine N-methyltransferase EHMT2 (Homo sapiens), Q96KQ7; G9a H3K9 monomethylation, AlphaScreen, 2 h; Potency, µM (series often up to 102 µM), most hits filed as inhibitors; 8.8% of 350,000 active; AID 504332, 2011; further: nearly all actives have a fitted effect of over 75% in size
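Chemiluminescent proximity detection of H3K9 monomethylation, read after 10 min bead incubation in the dark. Reaction: 20 nM G9a, 500 nM biotin-H3K9 peptide, 20 uM SAM cofactor, 2 h, room temperature, following 15 min enzyme-compound preincubation.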
HP1b binding inh – HTS for Inhibitors of HP1-beta Chromodomain Interactions with Methylated Histone Tails | Chromobox protein homolog 1 (Homo sapiens), P83916 | AlphaScreen HP1-beta / biotin-H3K9me3 peptide binding | Potency, µM (highest dose often 114 µM), actives largely listed as inhibitors | 0.56% of 390,000 active; further: nearly all actives have a fitted effect of over 70% in size
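HP1-beta protein (50 nM final) preincubated 30 min at room temperature with biotinylated H3(1-18)K9me3 peptide (50 nM) in PBS pH 7.4, 0.01% Tween-20, then compound added for 30 min. AlphaScreen streptavidin donor/nickel chelate acceptor beads (10 ug/mL final), 30 min dark, luminescence read.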
JMJD2A Tudor inh – qHTS Assay for Inhibitors of JMJD2A-Tudor Domain; Lysine-specific demethylase 4A (Homo sapiens), O75164; AlphaScreen JMJD2A-Tudor / H3K4me3 peptide binding; Potency, µM (titrated, usually from 114 µM), usual class: inhibitors; 4.4% of 390,000 active; AID 504339, 2011; further: nearly all actives have a fitted effect of over 50% in size
L3MBTL1 inh – qHTS Assay for the Inhibitors of L3MBTL1; AID 485360, 2010; AlphaScreen L3MBTL1–H3K9me1 peptide binding; Potency, µM (series often up to 57.1 µM), most hits filed as inhibitors; Lethal(3)malignant brain tumor-like protein 1 (Homo sapiens), Q9Y468; 0.66% of 230,000 active; further: nearly all actives have a fitted effect of over 60% in size
Target sequence (Q9Y468 whole entry, looked up): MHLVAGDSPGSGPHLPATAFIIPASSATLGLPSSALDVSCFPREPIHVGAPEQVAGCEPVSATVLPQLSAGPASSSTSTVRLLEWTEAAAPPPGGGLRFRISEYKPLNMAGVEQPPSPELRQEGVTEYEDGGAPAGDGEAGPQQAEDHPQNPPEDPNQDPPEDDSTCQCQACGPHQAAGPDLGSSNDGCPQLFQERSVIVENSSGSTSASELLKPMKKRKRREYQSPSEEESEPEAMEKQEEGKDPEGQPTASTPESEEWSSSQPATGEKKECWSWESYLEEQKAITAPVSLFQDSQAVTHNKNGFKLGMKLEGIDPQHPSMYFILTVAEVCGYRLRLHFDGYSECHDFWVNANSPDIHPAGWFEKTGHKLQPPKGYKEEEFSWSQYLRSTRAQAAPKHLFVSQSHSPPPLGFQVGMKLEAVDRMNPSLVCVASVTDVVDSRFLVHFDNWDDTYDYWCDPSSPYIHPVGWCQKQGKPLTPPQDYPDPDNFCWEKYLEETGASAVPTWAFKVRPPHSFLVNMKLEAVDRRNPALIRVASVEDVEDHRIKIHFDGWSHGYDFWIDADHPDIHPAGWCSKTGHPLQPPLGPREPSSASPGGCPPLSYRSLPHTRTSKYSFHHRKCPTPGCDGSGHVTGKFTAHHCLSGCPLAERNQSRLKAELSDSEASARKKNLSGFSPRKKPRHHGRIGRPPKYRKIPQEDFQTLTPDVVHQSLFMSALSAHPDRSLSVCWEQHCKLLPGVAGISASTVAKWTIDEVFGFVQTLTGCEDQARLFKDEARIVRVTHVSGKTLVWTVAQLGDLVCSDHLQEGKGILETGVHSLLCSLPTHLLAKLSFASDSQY
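AlphaScreen proximity signal between nickel-chelate acceptor and streptavidin donor beads (final 10 ug/mL) reports binding of 50 nM L3MBTL1 to 75 nM biotin-H3 K9me1 peptide; complex incubated with compounds 30 min at room temperature; cefsulodin titration as control.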
BAZ2B inh – qHTS Assay for Inhibitors of BAZ2B | AlphaScreen BAZ2B-H3K14Ac peptide displacement | Potency, µM (highest dose often 114 µM), most hits filed as inhibitors | Bromodomain adjacent to zinc finger domain protein 2B (Homo sapiens), Q9UIF8 | AID 504333, 2011 | 4.4% of 360,000 active; further: nearly all actives have a fitted effect of over 60% in size
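Complex of BAZ2B and biotin-H3K14Ac (50 nM apiece) forms over 30 min at RT, then faces library compounds up to 110 uM for another 30 min; AlphaScreen beads added, 20 min dark incubation, luminescence read.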
Each line names hits and unclear results; the compound was inactive in the other large screens. The call rests on the fitted dose curve; in most records, active means well fitted inhibition curve with a large enough effect; inconclusive means small, poorly fitted or top-dose-only effect; inactive means no such curve, though single readings can be large or run the other way.

Cc1c(NC(=S)NC(=O)c2cccc3ccccc23)cccc1C(=O)O	none (no result: L3MBTL1 inh)
CCOC(=O)c1c(S(=O)(=O)NCC(=O)Nc2cccc(SC)c2)c(C)n(C)c1C	JMJD2A Tudor inh inconclusive (no result: L3MBTL1 inh)
COc1cc2c(cc1OC)C(c1cc(OC)c(O)c(OC)c1)CC(=O)N2 (stereo unspecified)	none (no result: L3MBTL1 inh)
Cc1ccccc1CS(=O)(=O)c1ncc(Cl)c(C(=O)Nc2ccc(F)cc2)n1	G9a block 22µM (no result: L3MBTL1 inh)
Cc1cc(C(=O)NNC(=S)NC(=O)/C=C/c2ccccc2Cl)n[nH]1	G9a block 28.2µM, JMJD2A Tudor inh 50.1µM, BAZ2B inh 22.4µM (no result: L3MBTL1 inh)
CCOC(=O)N1CCN(S(=O)(=O)c2ccc(C(=O)Nc3nnc(CSC)o3)cc2)CC1	JMJD2A Tudor inh 44.7µM, BAZ2B inh 79.4µM
Cc1ccc(C)c(CN2C(=O)c3ccccc3Sc3ccc(C(=O)NC4CCCC4)cc32)c1	none (no result: L3MBTL1 inh)
Cc1cc(NC(=S)N(CCCN2CCN(C)CC2)Cc2ccco2)ccc1Cl	G9a block 31.6µM
CC(C)OCCCNC(=O)CN1C(=O)COc2ccc(S(=O)(=O)N3CCOCC3)cc21	G9a block inconclusive (no result: L3MBTL1 inh)
O=C1CN(C(=O)CNCc2ccccc2)c2ccccc2N1	G9a block 35µM, HP1b binding inh inconclusive, JMJD2A Tudor inh 3.5µM, BAZ2B inh 50µM
O=C(c1ccco1)N1CCN(C2CC(=O)N(c3ccc(F)c(Cl)c3)C2=O)CC1 (stereo unspecified)	G9a block 28µM (no result: L3MBTL1 inh)
S=C(NCCN1CCOCC1)Nc1ccc(-c2nc3ccccc3[nH]2)cc1	G9a block 44.7µM
CCOc1cc(N2CCOCC2)c(OCC)cc1NC(=O)c1ccccc1C	G9a block inconclusive, JMJD2A Tudor inh inconclusive, BAZ2B inh inconclusive
O=C(COC(=O)c1ccc(F)c([N+](=O)[O-])c1)NC(=O)NCc1ccccc1	none (no result: G9a block, BAZ2B inh)
CC(=O)N1CCN(C(=O)c2ccc(OC3CCN(Cc4ccccn4)CC3)cc2)CC1	G9a block 71µM (no result: L3MBTL1 inh)
COc1ccccc1CN1COc2ccc3c(oc(=O)c4ccccc43)c2C1	G9a block 0.79µM, JMJD2A Tudor inh inconclusive, BAZ2B inh 5µM (no result: L3MBTL1 inh)
Cc1ccc(C(=O)C2=C(O)C(=O)N(Cc3cccnc3)C2c2ccc(Br)cc2)o1 (stereo unspecified)	G9a block inconclusive (no result: L3MBTL1 inh)
Cc1ccc(C)c(NC(=O)Cn2cc(S(=O)(=O)c3ccc(F)cc3)c(=O)c3cc(F)ccc32)c1	none (no result: L3MBTL1 inh)
Cc1cccc(C(=O)NC(=S)NNC(=O)c2ccccc2Cl)c1	G9a block 7.94µM
COc1ccc(C(c2nnnn2Cc2ccccc2)N2CCN(c3nc4ccccc4s3)CC2)cc1OC (stereo unspecified)	G9a block 20µM, JMJD2A Tudor inh 79.4µM
S=c1[nH]nc(Cn2cnc3ccccc32)n1-c1ccccc1	G9a block 8.9µM, JMJD2A Tudor inh 4.5µM
Cc1cccc(N2C(=O)CC(Sc3nnc(C)s3)C2=O)c1 (stereo unspecified)	G9a block 10µM
CCOc1cc(C#N)c(NC(=O)Cn2nnc(-c3ccc(C)cc3)n2)cc1OCC	none (no result: L3MBTL1 inh)
Cc1nn(CCC(=O)NCc2ccc(Cl)cc2)c(=O)c2nn(-c3ccccc3)c(C)c12	none (no result: L3MBTL1 inh)
Cc1cccc(OC(C)C(=O)Nc2nccs2)c1 (stereo unspecified)	none (no result: L3MBTL1 inh)
COc1ccccc1OCC(=O)NNC(=S)NC(=O)c1ccco1	G9a block inconclusive, JMJD2A Tudor inh 79µM (no result: L3MBTL1 inh)
CCSc1oc(-c2cccs2)nc1S(=O)(=O)c1ccc(Br)cc1	none (no result: L3MBTL1 inh)
NC(=O)N/N=C/c1ccc(-c2cccc(C(F)(F)F)c2)o1	none
c1ccc(-c2nn3c(-c4ccco4)nnc3s2)nc1	G9a block 40µM
c1ccc(N2CCN(C3CC4CCC3C4)CC2)cc1 (stereo unspecified)	G9a block 79.4µM (no result: L3MBTL1 inh)
CCOc1ccc(N(CC)S(=O)(=O)N2CCCC(C(=O)NCCc3ccccc3OC)C2)cc1 (stereo unspecified)	none (no result: L3MBTL1 inh)
O=C(/C=C/c1ccco1)Nc1ccc(N2CCCC2)cc1	G9a block 0.89µM
Cc1cc(NC(=O)CSc2nnc(Nc3ccccc3C)s2)no1	G9a block inconclusive
COC(=O)N1CCC2(CCCN(c3ncccn3)C2)CC1	none (no result: HP1b binding inh, JMJD2A Tudor inh, L3MBTL1 inh, BAZ2B inh)
O=C(Cn1nc(-c2ccccc2)c2cnc3ccccc3c21)Nc1ccccc1	none (no result: L3MBTL1 inh)
Cc1oc2c(cc(NS(=O)(=O)c3ccc4c5c(cccc35)C(=O)N4)c3ccccc32)c1C(=O)OC(C)C	G9a block 20µM
CCCOc1ccc(N2C(=O)CC(SCC(N)C(=O)OCC)C2=O)cc1 (stereo unspecified)	G9a block 71µM
COC(=O)N/N=C/c1cc(C)n(-c2ccc(Br)cc2)c1C	HP1b binding inh inconclusive, BAZ2B inh 45µM (no result: G9a block)
COc1ccc(O)c(CN2CCN(C/C=C/c3ccccc3)CC2)c1	G9a block inconclusive, JMJD2A Tudor inh 56.2µM, BAZ2B inh inconclusive
O=C(Nc1cc(Cl)ccc1-n1cncn1)c1ccc(Br)o1	G9a block 56µM
CCOc1ccc(Nc2nc(Cc3nnc(SCC(=O)O)o3)cs2)cc1	G9a block 50.1µM, JMJD2A Tudor inh 89.1µM, L3MBTL1 inh inconclusive, BAZ2B inh inconclusive
Cc1ccc(NC(=O)CSc2nc(-c3ccco3)nc3cc(=O)[nH]n23)cc1C	G9a block inconclusive, BAZ2B inh 40µM (no result: L3MBTL1 inh)
COc1ccc(CN(C)CCc2ccccn2)cc1OC	G9a block 3.16µM, JMJD2A Tudor inh 35.5µM, BAZ2B inh 31.6µM
CCCN1CCC(Oc2cccc(C(=O)NCCc3ccccc3)c2)CC1	none (no result: G9a block, L3MBTL1 inh)
O=C(O)Cc1ccccc1C(=O)O	none
COC(=O)c1ccc(CSCc2ccc(C(=O)OC)o2)o1	none (no result: L3MBTL1 inh)
O=C1OC(c2ccccc2)(c2ccccc2)N2CCN(C(=O)NCc3ccc(F)cc3)CC12 (stereo unspecified)	none (no result: G9a block, HP1b binding inh, L3MBTL1 inh, BAZ2B inh)
c1ccc(Nc2c(-c3ccco3)nc3ccccn23)cc1	G9a block inconclusive, BAZ2B inh 50µM
COCCCN1C(=O)C(=O)/C(=C(/O)c2ccc(S(=O)(=O)N3CCOCC3)cc2)C1c1ccc(OC)cc1 (stereo unspecified)	G9a block 39.8µM (no result: L3MBTL1 inh)
COC(=O)c1ccc(NC(=O)CC2C(=O)N(c3cccc(OC)c3)C(=O)N2Cc2cccc(OC)c2)cc1 (stereo unspecified)	none (no result: L3MBTL1 inh)
CCOc1nc(Nc2ccc(F)cc2)nc(N2CCN(c3ccc(OC)cc3)CC2)n1	G9a block inconclusive (no result: L3MBTL1 inh)
CCOc1ccc(-c2nnc(SCC(=O)NCCC(C)C)nc2-c2ccc(OCC)c(OC)c2)cc1OC	G9a block inconclusive (no result: L3MBTL1 inh)
CCOc1cc(/C=N\Nc2nc(-c3ccc(C)cc3)c(NC(C)=O)s2)ccc1O	G9a block 31.6µM, HP1b binding inh inconclusive, JMJD2A Tudor inh 28.2µM
O=C(c1cc([N+](=O)[O-])ccc1Cl)N1CCN(c2ccc([N+](=O)[O-])cc2)CC1	G9a block inconclusive
CC(=O)N1CCc2c(sc3c2c(=O)n(CCc2ccccc2)c(=O)n3Cc2ccc(F)cc2)C1	none (no result: L3MBTL1 inh)

High-throughput results (PubChem)
